Lassa entry inh: inhibitors of Lassa virus binding or cell entry; Lassa virus pseudotype entry inhibition, cell reporter; Potency, µM (titrated, usually from 37.9 µM), inactives show at the highest dose activity change, negative = inhibition, most hits filed as inhibitors; 1.2% of 300,000 active; calls by dose curve; tested in HEK293 cells; further: potency means the concentration at half of the fitted maximal effect; nearly all actives have a fitted effect of over 50% in size
Vaccinia Venus: inhibitors of vaccinia virus (Venus reporter); Vaccinia virus Venus reporter expression, fluorescence; Potency, µM (doses to about 36.5 µM), inactives show at the top dose activity change, negative = inhibition, most hits filed as inhibitors; AID 720580; 0.46% of 330,000 active; calls by dose curve; tested in A549 cells; further: potency means the concentration at half of the fitted maximal effect; nearly all actives have a fitted effect of over 30% in size
HCMV antiviral: human cytomegalovirus inhibition | HFF cells, HCMV-luciferase reporter, 72 h; active compounds read low | 4.5% of 410,000 active | activity change, negative = inhibition, % at 57.5 µM | AID 1259415; in the data active means activity change below about -60%; inconclusive means no clear call, values can overlap the other calls; inactive means above about -39%
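After 16 h attachment at 37C, HFF cells received test compound and HCMV-luciferase (1 PFU/cell); reporter luminescence read 72 h later, data normalized against buffer-only and known inhibitor Salinomycin.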
FMDV antiviral: blocks foot and mouth disease virus; FMDV antiviral cell-based qHTS; Potency, µM (top dose mostly 57.9 µM), for the others: top-dose activity change, negative = inhibition, most hits filed as inhibitors; 1.2% of 410,000 active; calls by dose curve; tested in HEK293T cells; further: read-out not given here; potency means the concentration at half of the fitted maximal effect; nearly all actives have a fitted effect of over 45% in size
Vaccinia mCherry: inhibitors of vaccinia virus infection (mCherry reporter signal); Vaccinia virus mCherry reporter infection, fluorescence; Potency, µM (top dose mostly 36.5 µM), inactives show at the highest dose activity change, negative = inhibition, actives largely listed as inhibitors; 0.63% of 310,000 active; AID 720579; calls by dose curve; tested in A549 cells; further: potency means the concentration at half of the fitted maximal effect; nearly all actives have a fitted effect of over 35% in size
MARV entry inh: Marburg virus entry inhibition. Marburg virus pseudotyped entry inhibition, cell reporter. Potency, µM (doses to about 37.8 µM), for inactives: top-dose activity change, negative = inhibition, actives largely listed as inhibitors. 1.8% of 300,000 active. AID 540276; calls by dose curve; tested in HEK293 cells; further: potency means the concentration at half of the fitted maximal effect
* hit, by the source's call; i = inactive; ? = inconclusive; nt = not tested or not shown; [ ] = remark or other dose. Sampled rows, rich in hits. Any-hit rate of the full collection: about 6.5%. On the % scale 0 is the no-effect control and ±100 the full control effect.

SMILES | Lassa entry inh | Vaccinia Venus | HCMV antiviral | FMDV antiviral | Vaccinia mCherry | MARV entry inh
CCOC(=O)C1=C(C)N=C2SC(C)C(=O)N2C1c1ccc(C(=O)OC)cc1 (configuration not stated) | 23.8% | -5.0% | 46.8 | -14.8% | -14.7% | 12.7%
Cc1cc(C(=O)OCC(=O)NC(=O)C2CCCCC2)ccc1[N+](=O)[O-] | nt | -16.0% | nt | nt | -4.6% | nt
CCn1c(=S)sc2c(=O)n(-c3ccccc3)c(SC)nc21 | -2.6% | nt | -61.0* | 17.8µM* | nt | -13.0%
COc1ccc(-c2cc3nc(C)cc(N4CCN(C(=O)c5ccoc5)CC4)n3n2)cc1 | nt | -0.5% | -17.9 | -19.3% | -1.7% | nt
CC(=O)N1CCc2cc(S(=O)(=O)NC3CCCc4ccccc43)ccc21 (configuration not stated) | -20.6% | -28.8% | -63.7* | ? | ? | ?
O=C(NC1CCCCC1)C(c1cccs1)N(C(=O)c1ccco1)c1ccc2c(c1)OCCO2 (configuration not stated) | ? | -7.2% | -61.4* | 4.8% | -14.2% | ?
Cc1ccc(C(=O)NN2C(=O)/C(=C/c3cn(C)c4ccccc34)SC2=S)cc1 | ? | 0.6% | -68.5* | 6.4% | -12.7% | 3.5%
O=C(O)c1cc(O)c2c(c1)[C@H]([C@H]1c3cc(C(=O)O)cc(O)c3C(=O)c3c(O[C@@H]4O[C@H](CO)[C@@H](O)[C@H](O)[C@H]4O)cccc31)c1cccc(OC3O[C@H](CO)[C@@H](O)[C@H](O)[C@H]3O)c1C2=O (some centres not stated) | nt | -14.5% | -101.3* | ? | i | nt
CCCCCc1cc(=O)oc2c(C(CCN3CCCCC3)c3ccc4c(c3)OCO4)c(OC)cc(OC)c12 (configuration not stated) | nt | 14.1µM* | -80.3* | -21.1% | ? | nt
COc1ccc(-n2ccn(Cc3ccc(C)cc3)c(=O)c2=O)cc1OC | 6.1%[46.1 µM] | 4.6% | -15.8 | -2.0% | -0.9% | nt
CCOC(=O)c1c(-c2ccc(-c3ccccc3)cc2)csc1NC(=O)CCN1CCOCC1 | 10µM* | ? | -24.5 | -24.8% | ? | ?
O=C(COC(=O)/C=C/c1ccc2c(c1)OCO2)NCc1ccc(F)cc1 | nt | -11.9% | -63.6* | -24.5% | i | nt
O=C(c1ccc(S(=O)(=O)NCc2ccco2)cc1)N1CCN(Cc2ccc3c(c2)OCO3)CC1 | ? | -20.0% | -68.4* | -16.3% | ? | -15.9%
Cc1ccc(S(=O)(=O)N2CCN(C(=O)c3cc4c(C)nn(-c5ccccc5C)c4s3)CC2)cc1 | ? | ? | -34.5 | -30.6% | ? | 17.8µM*
COc1ccc(C(=O)/C=C/c2cn(CC(O)CN3CCN(C)CC3)c3ccccc23)cc1OC (configuration not stated) | -24.8% | ? | -78.2* | -5.0% | ? | ?
Cc1[nH]c2ccccc2c1C(=O)C(C)Sc1nc2ccccc2c(=O)n1Cc1cccnc1 (configuration not stated) | nt | -14.7% | nt | nt | 11.5% | nt
O=C(Nc1ccc2c(c1)CCCN2C(=O)c1cccs1)c1ccccc1C(F)(F)F | ? | -1.8% | -71.5* | -28.1% | -7.6% | nt
O=C(Nc1cccc([N+](=O)[O-])c1)c1cccc(C(=O)Nc2cccc([N+](=O)[O-])c2)c1 | nt | ? | 73.9 | -23.4% | -7.8% | nt
C/C(=N\Nc1nncc2ccccc12)c1cccc(OC(F)F)c1 | 2.82µM* | -16.7% | 41.0 | -24.5% | ? | ?
O=C1CCC[C@@H]2[C@@H](Cc3ccccc3)[C@@H](Nc3ccccc3)C[C@@H]3CCN1[C@@H]32 | nt | -8.8% | nt | nt | i | nt
Cc1c(C(=O)NCCCc2ccncc2)cnn1-c1ncc2c(n1)-c1ccccc1CC2 | nt | ? | nt | -9.5% | -1.8% | nt
COc1ccc(C2c3c(-c4ccccc4O)n[nH]c3C(=O)N2Cc2ccco2)cc1 (configuration not stated) | 0.58µM* | -1.8% | ? | -3.3% | -22.6% | -24.7%
Cc1ccc(S(=O)(=O)CCC(O)c2ccc(Cl)cc2)cc1 (configuration not stated) | nt | nt | -102.5* | -16.8% | nt | nt
Cc1cc(/C=N/n2cnnc2)c(C)n1-c1ccc(OCc2ccccc2F)cc1 | ? | ? | -92.9* | nt | -20.5% | ?
CCOc1ccccc1N(C(=O)c1ccco1)C(C(=O)NC1CCCC1)c1cccs1 (configuration not stated) | -11.6%[46.1 µM] | -0.6% | -62.6* | 14.9% | -16.4% | ?
O=C(CCCN1C(=O)/C(=C/c2ccccc2OC(F)F)SC1=S)Nc1cccnc1 | ? | ? | -64.9* | ? | ? | ?
COc1ccccc1NS(=O)(=O)c1cc(NC(=O)c2cccs2)ccc1N1CCCC1 | 11.6µM* | -17.1% | ? | 50.9% | -25.6% | ?
CCCC[C@H]1COCCS(=O)(=O)N1Cc1ccc(C)cc1 | nt | 2.24µM* | ? | -14.7% | ? | nt
